In PubChem BioAssay (NCI) one finds growth data, which are given here for eight molecules.

Common to all, as to assay: NCI-60 one-dose screen, 48 h (100 = growth as untreated, 0 = no growth, -100 = all killed)
Common to all, as to conditions: 10 µM unless noted

Experiment [1] relates to NCI-H23 lung.
The subject of experiment [2] is NCI-H226 lung.
Experiment [3] relates to NCI-H322M lung.
Experiment [4] has as its system HOP-62 NSCLC.
Experiment [5] relates to NCI-H460 lung.
For experiment [6], the system named is HOP-92 NSCLC.
Experiment [7] deals with NCI-H522 lung.
The subject of experiment [8] is A549/ATCC NSCLC.
In experiment [9] the test system is 786-0 renal.
For experiment [10], the system named is COLO 205 colon.
Experiment [11] has as its system DU-145 prostate.
The subject of experiment [12] is MALME-3M melanoma.
Experiment [13] relates to MDA-MB-231 breast.
For experiment [14], the system named is RXF 393 renal.
Experiment [15] concerns SF-268 CNS.
The subject of experiment [16] is SF-295 CNS.
Experiment [17] concerns SF-539 CNS.
For experiment [18], the system named is UACC-257 melanoma.
In experiment [19] the test system is M14 melanoma.
Experiment [20] relates to K-562 leukemia.

Compounds without any hit were thinned out: in the full panel of roughly 83,000, 20% have a hit.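 Single-dose data. Exposure time 48 hours. Values below 10 considered active.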 A number with no mark means an inactive call. Activity calls are given as the source filed them.

On to `CN(C)c1ccc2cc(-c3nc4ccccc4s3)c(N)nc2c1`, for which the growth in experiment [1] was 50.8%; in experiment [2] it was 119%; in experiment [3] it was 49.8%; in [4], 40.3%; in [5], 19.6%; in [6] it was 85.1%. For the same molecule, the growth in [7] is 17%; in experiment [8] it was 28.3%; in experiment [9], 35.3%; in experiment [10] it was 84.1%; in experiment [11], 40.8%; in [12], 83.4%. The growth was 70.7% in experiment [13]; 83.5% in [14]; 58.7% in [15]; 22.3% in [16]; 34% in experiment [17]; 93.9% in [18]. The growth in experiment [19] was 50.9%.

Turning to `C/C(=N/NC(=O)Cn1c2ccccc2c2ccncc21)c1cccs1`, the growth in [1] is 98.1%; in experiment [2] it was 89.3%; in experiment [3] it was 109%; in [4] it was 100%; in [5], 94.6%; in [6] it was 92%. The growth was 85.6% in [7]; 84.7% in experiment [8]; 100% in experiment [9]; 105% in [10]; 108% in experiment [11]; 100% in experiment [12]. Also, the growth in experiment [13] is 97.4%; in experiment [14], 98.7%; in [15], 95.5%; in [16], 109%; in experiment [17], 108%; in [18], 89.9%. Besides, the growth in experiment [19] was 104%.

On to `CC/C(=C(\CC)c1ccc(OCCN(CC)CC)cc1)c1ccc(OCCN(CC)CC)cc1`, for which the growth in experiment [1] was 40.7%; in experiment [2], 62.7%; in experiment [3], 60.7%; in experiment [4] it was 36.9%; in experiment [5] it was 31.8%; in [6], -10.2% (active). Moreover, the growth in experiment [7] is 16.2%; in [8], 37.1%; in experiment [9], 22%; in experiment [11], 73.9%; in experiment [20], 12.7%; in experiment [12], -42.8% (active). Moreover, the growth in [13] is 5.07% (active); in experiment [14], -4.27% (active); in [15], 55.2%; in experiment [16], -13.9% (active); in experiment [17] it was -35% (active); in experiment [18] it was -51.8% (active).

`Fc1ccc(/C=N/n2c(-c3cc(Cl)cc(Cl)c3Cl)nn(CNc3ccc(Cl)nn3)c2=S)cc1`: the growth in experiment [1] is 86.3%; in [2] it was 97.1%; in experiment [3], 94.9%; in [4], 82.4%; in [5], 112%; in experiment [6], 49.5%. In addition, the growth was 82.8% in experiment [7]; 99.3% in experiment [8]; 85.5% in [9]; 121% in experiment [11]; 85.8% in [20]; 103% in [12]. The growth in experiment [13] was 83.3%; in experiment [14] it was 97%; in experiment [15], 105%; in experiment [16], 121%; in experiment [17], 97.6%; in experiment [18], 98.1%.

For the molecule `CN(C)c1ccc(/C=N/n2c(-c3cc(F)c(Cl)cc3Cl)nn(CN3CCOCC3)c2=S)cc1`, the growth in [1] is 101%; in [2] it was 97.2%; in [3], 94.9%; in [4], 87.1%; in [5], 121%; in [6] it was 75.2%. Further, the growth in experiment [7] is 74.1%; in experiment [8], 101%; in experiment [9] it was 101%; in experiment [11], 106%; in [20] it was 82.7%; in [12], 87.6%. For the same molecule, the growth in experiment [13] was 99.8%; in experiment [14], 110%; in experiment [15], 119%; in [16], 96.1%; in experiment [17], 97.1%; in experiment [18], 91.9%. In experiment [19], the growth is 82.6%.

Regarding `CCNC(=O)Oc1ccc(/C(=C(/CC)Cc2ccccc2)c2ccc(OCCN3CCOCC3)cc2)cc1`, the growth in [1] was 66.8%; in experiment [2], 59.4%; in experiment [3] it was 72.8%; in experiment [4] it was 84%; in experiment [5], 44.7%; in [6] it was 38.6%. The growth in experiment [7] is 56.4%; in experiment [8], 36.7%; in [9], 55.7%; in experiment [11] it was 73.9%; in experiment [12], 81.1%; in experiment [13] it was 71.4%. For the same molecule, the growth in experiment [14] is 42.7%; in [15], 43.7%; in experiment [16], 68.7%; in experiment [17] it was 77.2%; in [18], 79.4%; in [19] it was 41.6%.

For the molecule `CC(=O)N1N=C2N(Cc3ccccc3)C(=O)c3c(sc4c3CCCC4)N2C1c1cn(-c2ccccc2)nc1-c1ccc(Cl)cc1` (centres undefined), the growth in experiment [1] was 88.6%; in experiment [2] it was 91.9%; in experiment [3], 97.9%; in experiment [4], 98.6%; in [5], 111%; in experiment [6] it was 81%. For the same molecule, the growth in experiment [7] is 101%; in experiment [8] it was 95.9%; in experiment [9], 92.6%; in experiment [11], 112%; in experiment [20], 93.4%; in [12], 99.9%. Further, the growth in experiment [13] is 99.1%; in experiment [14], 101%; in experiment [15], 100%; in [16], 109%; in [17], 92.6%; in [18] it was 113%. For the same molecule, in [19], the growth was 100%.

As for `COc1cc2c(/C=C3/C(=O)Nc4ccc(O)cc43)c(Cl)n(Cc3cc(OC)c(OC)c(OC)c3)c2cc1C`, the growth in [1] was 41.9%; in experiment [2], 65.5%; in experiment [3], 48.8%; in experiment [4], 40.1%; in [5] it was 4.32% (active); in experiment [6], -5.18% (active). The growth in experiment [7] was 0.662% (active); in experiment [8], 16.3%; in [9], 15.8%; in [11], 20.4%; in experiment [20], -30.7% (active); in [12], 2.88% (active). Also, the growth is 61% in experiment [13]; -20.9% (active) in experiment [14]; 24% in [15]; 38.9% in experiment [16]; -16.7% (active) in [17]; 20.5% in experiment [18]. Also, the growth in [19] was 11.5%.
